Hit rate of the full screen: of about 420,000 compounds, about 64,000 (15%) were called active. Inconclusive results (about 27%) are left out. Not all results are given here. A number with no mark means an inactive call. Calls come from the whole dose curve; as a rule, active = well fitted inhibition curve with a large enough effect; inconclusive = small, poorly fitted or top-dose-only effect; inactive = flat fitted curve, though single readings scatter.
assay: qHTS for Inhibitors of human tyrosyl-DNA phosphodiesterase 1 (TDP1): qHTS in cells in absence of CPT; settings: DT40 Tdp1-/- hTDP1 cells, no CPT, ATP luminescence, 48 h; activity change, negative = growth inhibition: at 46.2 µM (top of the series); note: nearly all actives have a fitted effect of over 55% in size
Outline: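 Stably hTDP1-transfected Tdp1-null chicken DT40 cells were treated with library compounds minus camptothecin and grown for at least 48 hr at 37 °C, after which cellular ATP was quantified by luminescence.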
% is set by controls: 0 for no effect and ±100 for the full control effect; potency is the fitted concentration of half-maximal effect.

SMILES	Potency	activity change, negative = growth inhibition [%]
O=C1[C@H]2[C@@H](c3ccc(Cl)cc3)N3C(=O)N(c4cccc(F)c4)C(=O)[C@@]3(Cc3ccccc3)[C@H]2C(=O)N1C1CCCCC1		-24
COc1ccc(-n2c(C)cc(C(=O)CN3C(=O)NC4(CCc5ccccc54)C3=O)c2C)cc1 (centres undefined)	18.4 µM (active)	
CN(CC(=O)NC1CCCCC1)S(=O)(=O)c1ccc(Br)s1		-32.5
CC(C)c1ccc(Nc2ncccc2C#N)cc1		-21.5
CCOC(=O)c1c(-c2ccccc2)oc2ccc(OCC(=O)NN)cc12		1.78
Cc1cc(C)cc(NC(=O)C2CCN(c3nc(C)cc(C)n3)CC2)c1		-8.01
Cc1[nH]c2ccccc2c1C(=O)COC(=O)C(C)C		-19
O=C1NN(c2ccccc2)C(=O)/C1=C/c1ccc(-c2cccc(C(=O)O)c2)o1		4.78
Cn1c2c(c(=O)n(C)c1=O)[C@@H]1c3c(ccc4ccccc34)OC[C@@H]1CO2		10.5
COc1ccc2[nH]c(=O)c(CN(Cc3cccnc3)S(=O)(=O)c3ccccc3F)cc2c1	18.4 µM (active)	
Cc1c(C(=O)NCc2ccccc2)cnn1-c1ccccc1		-3.89
CCOc1ccc(NC(=O)C(CC(C)C)N2Cc3ccccc3C2=O)cc1 (centres undefined)		-20.1
O=C(Nc1ccc(F)cc1)C(CCc1ccccc1)N1CCN(CC(=O)N2CCCC2)CC1 (centres undefined)		-24.4
Cc1ccc(CNC(=O)C(=O)c2cn(CC(=O)N3CCOCC3)c3ccccc23)cc1		13.1
COc1ccccc1-c1cc(C(F)(F)F)nc(S(=O)(=O)CCCC(=O)Nc2ccc(F)cc2F)n1	3.66 µM (active)	
CCn1ncc(CNC(=O)C2(C)CC2(Br)Br)c1C (centres undefined)		-2.88
CCOC(=O)NC(=O)C(=CNc1cccc(OC)c1)C(=O)NC(=O)OCC		-8.39
COc1ccc(NS(=O)(=O)c2ccc(N3CCN(CCO)CC3)c([N+](=O)[O-])c2)cc1	3.66 µM (active)	
CCOc1ccccc1NC(=O)C1CCCN(C(=O)Nc2ccccc2)C1 (centres undefined)		-0.555
COc1ccc(NC(=O)CCCNC(=O)Cn2cnc3sc4c(c3c2=O)CCCC4)cc1OC		1.22
CC(=O)c1ccc(NC(=O)COc2ccccc2-c2nc(-c3ccccc3)no2)cc1		-10.5
O=C(NCC12CC3CC(C1)CC(CNC(=O)N1CCCC1)(C3)C2)N1CCCC1		-19.6
Cc1cc(C)n2nc(C(=O)N3CCN(Cc4ccc5c(c4)OCO5)CC3)nc2n1		-14.8
COc1ccc(C)cc1NC(=O)CN(C)S(=O)(=O)c1ccc2c(c1)n(C)c(=O)c(=O)n2C		6.24
CCc1ccc(CN2C(=O)c3ccccc3C2C(=O)NCC2CCCO2)cc1 (centres undefined)		8.07
COC(=O)C(Cc1c[nH]c2ccccc12)NC(=O)CCNC(=O)c1ccco1 (centres undefined)		-2.46
CCc1ccccc1NC(=O)CSc1nnc(-c2ccncc2)o1		-5.21

SMILES	Potency	activity change, negative = growth inhibition [%]
NC(=O)COC(=O)c1cc(S(=O)(=O)N2CCN(c3ccccc3)CC2)ccc1Cl		-2.99
CCCCc1c(-c2ccc(Cl)cc2)ncn1CCc1ccccc1OC	3.26 µM (active)	
CCN(CC)CCNC(=O)c1ccc(NS(=O)(=O)c2ccc3c(c2)OCCO3)cc1		1.9
CCOc1[nH]n(-c2ccc(Cl)cc2)c(=O)c1C=Nc1ccc(O)cc1	5.17 µM (active)	
Nc1cc(N)nc(SCc2ccc(Cl)cc2)n1		2.64
CCCCCCCCCCOC(=O)C[N+](C)(C)CC1CCCCC1O (centres undefined)		-24.1
COc1ccc(-c2cc(NC=O)c3ncc(-c4cccc(C(=O)N(C)C)c4)n3c2)c(OC)c1	16.4 µM (active)	
O=C(NCc1cccnc1)c1ccc(CS(=O)(=O)c2ccc(Br)cc2)o1	14.6 µM (active)	
Cc1sc2c(c1C)c(=O)n(-c1ccccc1)c1nncn21		-26.5
CCOc1ccc(NC(=O)CN(C)C(=O)Cn2c(=O)cnc3ccccc32)cc1OCC		-27.1
NS(=O)(=O)c1ccc(NC(=O)COC(=O)c2ccc(Cl)nc2)cc1		-7.79
O=C(C1CCCO1)N1CCN(C(=S)Nc2cccc(Cl)c2)CC1 (centres undefined)		-22.5
C/C(=N/NC(=O)C1COc2ccccc2O1)c1ccco1 (centres undefined)		-14.3
COC(=O)c1c(NC(=O)CCCC(=O)O)sc2c1CCCCC2		1.24
CCN1CCN(C(=O)c2cc3cc4ccc(OC)cc4nc3s2)CC1		-22.2
O=[N+]([O-])c1ccccc1NCc1ccccc1Cl		-17
COc1cc(OC)c(C(=O)NNC(=O)c2ccccc2-n2cccc2)cc1OC		-16.9
O=C(Nc1cccnc1Oc1ncnc2cc(Cl)ccc12)c1ccc(F)cc1		1.07
COc1ccc(C(=O)O/N=C(\N)c2ccccn2)cc1[N+](=O)[O-]		-20.5
OC(CNCC1CCCO1)Cn1c2ccc(Br)cc2c2cc(Br)ccc21 (centres undefined)	18.4 µM (active)	
CC(C)(C)C(=O)N1CCC[C@@]1(CO)C(=O)O		-3.05
Cc1ccc(/C=N/NC(=O)CN2CCN(Cc3ccccc3)CC2)s1		-20.3
Cn1nnnc1SCC(=O)N1CCN(Cc2ccccc2)CC1		-18.7
CCOC(=O)c1ccc(N2C(=O)CC(N3CC(C)OC(C)C3)C2=O)cc1 (centres undefined)		-2.13
N=c1n(Cc2ccc(Cl)cc2)c2ccccc2n1CC(O)c1ccco1 (centres undefined)	5.8 µM (active)	
CC(=O)c1cc(CN2CCC(n3nccc3NC(=O)c3ccccc3Cl)CC2)cs1		-16.4
O=C(CNC(=O)c1cc(=O)[nH]c2ccccc12)Nc1ccc(F)c(F)c1		9.3

— PubChem BioAssay AID686978 (National Center for Advancing Translational Sciences (NCATS), 2013)
